Reference: PubChem BioAssay (Tox21)
A number with no mark means an inactive call. Records with an inconclusive call do not appear. A call without a number means that no potency is given here. The source made the active and inactive calls. Unless noted, calls come from the whole dose curve; as a rule, active = well fitted curve in the direction sought with a large enough effect in the repeat runs; inconclusive = weak or mixed curves; inactive = no such curve, though single readings can be large; an effect the other way counts as inactive or inconclusive.

Legend:
[1] = qHTS assay for small molecule agonists of the p53 signaling pathway (AID 651631; calls by dose curve; note: nearly all actives have a fitted effect of over 15% in size)
In short: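 HCT-116 p53RE-bla reporter line, 16 h compound treatment at 37 °C, then fluorescence after 2 h with B/G FRET substrate.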

[2] = qHTS assay for small molecules that induce genotoxicity in human embryonic kidney cells expressing luciferase-tagged ATAD5 (AID 651632); note: nearly all actives have a fitted effect of over 15% in size
In short: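 Genotoxicity read-out via ATAD5-luciferase: HEK293T cells, 16 hr compound incubation at 37C, Amplite detection.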

[3] = qHTS assay for small molecule agonists of the p53 signaling pathway - cell viability (AID 651633; calls by dose curve;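 note: p53RE-bla HCT reporter cells with a stable beta-lactamase p53 reporter; series mostly up to about 83 µM; nearly all actives have a fitted effect of over 30% in size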)
In short: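 p53RE-bla cells were treated with compound for 16 hours at 37 C. Cytotoxicity was then measured as CellTiter-Glo luminescence after 30 min at room temperature.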

[4] = qHTS assay for small molecules that induce genotoxicity in human embryonic kidney cells expressing luciferase-tagged ATAD5 - cell viability (AID 651634; calls by dose curve; note: nearly all actives have a fitted effect of over 25% in size)
In short: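 Live-cell protease activity (CellTiter-Fluor, fluorescence) indicates viability. HEK293T cells with luciferase-tagged ATAD5; 15.5 hr compound treatment at 37C.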

[5] = qHTS assay for small molecule disruptors of the mitochondrial membrane potential - cell viability (AID 720634; calls by dose curve;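 note: human HepG2 liver cancer cells; series mostly up to about 83 µM; nearly all actives have a fitted effect of over 20% in size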)
In short: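 Human hepatoma HepG2 cells were treated for 1 hr with test chemicals, then given m-MPI dye and CellTiter-Glo. Cell viability reflects luminescence proportional to cellular ATP.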

[6] = qHTS assay for small molecule disruptors of the mitochondrial membrane potential (AID 720635); note: potency is the fitted concentration of half-maximal effect
In short: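 HepG2 cells exposed to compound 1 hr at 37C, then Mito-MPS dye 30 min. Ratio read of aggregate (540/590 nm) versus monomer (490/535 nm) fluorescence.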

[7] = qHTS assay to test for compound auto fluorescence at 590 nm (red) in HepG2 cells (AID 720674)
In short: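 Fluorescence at 590 nm emission following 540 nm excitation was recorded from HepG2 wells one hour after compound transfer, with DMSO-only wells as vehicle and Rose Bengal sodium equivalency as the scale.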

[8] = qHTS assay to test for compound auto fluorescence at 535 nm (green) in HepG2 cells (AID 720675)
[9] = qHTS assay to test for compound auto fluorescence at 460 nm (blue) in HEK293 cells (AID 720678)
In short: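 Cells were seeded and left to adhere for 4-5 hr at 37C. Compounds were then pin-transferred. After an overnight incubation at 37C under 5% CO2, intrinsic fluorescence at 405/460 nm was measured and referenced to triamterene.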

[10] = qHTS assay to test for compound auto fluorescence at 590 nm (red) in HEK293 cells (AID 720679)
In short: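 Each well held 2,000 HEK293 cells in medium containing 10% dialyzed FBS. Following 4-5 hr attachment at 37C, 23 nL test compound or DMSO was added; plates sat overnight, and red fluorescence (540/590nm) was recorded.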

[11] = qHTS assay to test for compound auto fluorescence at 535 nm (green) in HEK293 cells (AID 720680)
[12] = qHTS assay to test for compound auto fluorescence at 460 nm (blue) in HEK293 cell free culture (AID 720681)
In short: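 Compounds were added to cell-free DMEM with 10% FBS and fluorescence read directly. The blue channel used 405 nm excitation and 460 nm emission, with triamterene as the reference fluorophore.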

[13] = qHTS assay to test for compound auto fluorescence at 535 nm (green) in HEK293 cell free culture (AID 720682)
In short: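 Steps: dispense DMEM/10% FBS into empty wells; pin in compound or DMSO; measure fluorescence at 485/535 nm. Values are fluorescein equivalents.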

[14] = qHTS assay to test for compound auto fluorescence at 590 nm (red) in HEK293 cell free culture (AID 720683)
In short: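 Cell-free wells of DMEM with 10% FBS received compound, and intrinsic fluorescence was read at excitation/emission 540/590 nm. Values expressed as equivalence to Rose Bengal sodium.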

[15] = qHTS assay to test for compound auto fluorescence at 590 nm (red) in HepG2 cell free culture (AID 720684)
In short: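 Compound was pinned into wells holding MEM with 10% FBS and no cells, and red fluorescence was read at Ex/Em 540/590 nm. Signal is expressed as auto fluorescence equivalency relative to Rose Bengal sodium.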

[16] = qHTS assay to test for compound auto fluorescence at 460 nm (blue) in HepG2 cell free culture (AID 720685)
In short: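 Compound (23 nL) or DMSO pinned into cell-free MEM with 10% FBS; blue fluorescence read at 405/460 nm excitation/emission, expressed as auto-fluorescence equivalency to triamterene.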

[17] = qHTS assay to test for compound auto fluorescence at 535 nm (green) in HepG2 cell free culture (AID 720686)
[18] = qHTS assay to test for compound auto fluorescence at 460 nm (blue) in HepG2 cells (AID 720687)
In short: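 HepG2 cells in MEM with 10% FBS, attached overnight at 37 C, were exposed to compound or DMSO for 1 hr at 37 C, 5% CO2. Blue fluorescence was read at 405/460 nm, with triamterene as reference fluorophore.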

[19] = molecular target: Glucocorticoid receptor (Homo sapiens) (UniProt P04150); experiment: qHTS assay to identify small molecule agonists of the glucocorticoid receptor (GR) signaling pathway (AID 720691; active = well fitted activation curve with a large enough effect in the signal ratio in the repeat runs, not every such curve was filed as active; the % refers to the signal ratio)
In short: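 Beta-lactamase reporter activity, read as fluorescence intensity, was measured in GR-bla HeLa cells exposed to compounds for 18 h at 37 C and then loaded with LiveBLAzer B/G FRET substrate for 2 h at room temperature.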

[20] = molecular target: Glucocorticoid receptor (Homo sapiens) (UniProt P04150); experiment: qHTS assay to identify small molecule antagonists of the glucocorticoid receptor (GR) signaling pathway (AID 720692; active = well fitted inhibition curve with a large enough effect in the signal ratio in the repeat runs, not every such curve was filed as active; the % refers to the signal ratio)
In short: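 Fluorescence from cleaved LiveBLAzer B/G FRET substrate reports GRE-driven beta-lactamase in HeLa cells; compounds are tested against 5 nM dexamethasone (final) over 18 h at 37 C, substrate incubation 2 h at room temperature.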

Sequence of Glucocorticoid receptor (Homo sapiens) (P04150 whole entry, looked up): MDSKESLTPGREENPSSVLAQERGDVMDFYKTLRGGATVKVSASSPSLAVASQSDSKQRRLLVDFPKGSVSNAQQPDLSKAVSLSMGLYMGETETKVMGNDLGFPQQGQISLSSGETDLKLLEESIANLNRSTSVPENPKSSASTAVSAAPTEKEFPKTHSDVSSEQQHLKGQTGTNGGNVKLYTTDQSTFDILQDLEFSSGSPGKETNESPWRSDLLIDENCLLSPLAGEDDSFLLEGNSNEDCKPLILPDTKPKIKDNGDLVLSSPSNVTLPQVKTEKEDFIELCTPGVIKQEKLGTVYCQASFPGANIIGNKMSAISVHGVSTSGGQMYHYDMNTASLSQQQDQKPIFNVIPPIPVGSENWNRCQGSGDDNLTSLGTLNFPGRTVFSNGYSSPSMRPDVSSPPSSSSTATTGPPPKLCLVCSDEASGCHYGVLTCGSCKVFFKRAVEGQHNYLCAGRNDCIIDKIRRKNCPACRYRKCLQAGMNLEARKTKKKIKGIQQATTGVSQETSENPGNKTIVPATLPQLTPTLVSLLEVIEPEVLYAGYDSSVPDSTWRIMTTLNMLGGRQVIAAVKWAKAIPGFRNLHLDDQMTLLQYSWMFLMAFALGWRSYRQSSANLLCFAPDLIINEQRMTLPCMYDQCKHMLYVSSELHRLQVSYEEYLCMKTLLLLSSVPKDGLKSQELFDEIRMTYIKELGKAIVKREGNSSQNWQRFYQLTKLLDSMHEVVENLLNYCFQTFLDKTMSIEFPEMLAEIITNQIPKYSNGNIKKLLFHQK

COc1cc(OC)cc(OC)c1
Potency [1]: inactive | Potency [2]: inactive | outcome [3]: inactive | outcome [4]: inactive | outcome [5]: inactive | Potency [6]: inactive | outcome [7]: inactive | outcome [8]: inactive | outcome [9]: inactive | outcome [10]: inactive | outcome [11]: inactive | outcome [12]: inactive | outcome [13]: inactive | outcome [14]: inactive | outcome [15]: inactive | outcome [16]: inactive | outcome [17]: inactive | outcome [18]: inactive

CC(C)c1cc(C(C)C)cc(C(C)C)c1
Potency [1]: inactive | Potency [2]: inactive | outcome [3]: inactive | outcome [4]: inactive | outcome [5]: inactive | Potency [6]: inactive | outcome [7]: inactive | outcome [8]: inactive | outcome [9]: inactive | outcome [10]: inactive | outcome [11]: inactive | outcome [12]: inactive | outcome [13]: inactive | outcome [14]: inactive | outcome [15]: inactive | outcome [16]: inactive | outcome [17]: inactive | outcome [18]: inactive | Potency [19]: inactive | outcome [20]: inactive

CCCCN(CCCC)CCCCCCN(CCCC)CCCC
Potency [1]: inactive | Potency [2]: inactive | outcome [3]: inactive | outcome [4]: inactive | outcome [5]: inactive | Potency [6]: inactive | outcome [7]: inactive | outcome [8]: inactive | outcome [9]: inactive | outcome [10]: inactive | outcome [11]: inactive | outcome [12]: inactive | outcome [13]: inactive | outcome [14]: inactive | outcome [15]: inactive | outcome [16]: inactive | outcome [18]: inactive

C[n+]1ccccc1/C=N/O
Potency [1]: inactive | Potency [2]: inactive | outcome [3]: inactive | outcome [4]: inactive | outcome [5]: inactive | Potency [6]: inactive | fluorescence, relative to Rose Bengal [7]: 0.247% [at 18.6 µM] | fluorescence, % of fluorescein control [8]: -0.126% [at 18.6 µM] | fluorescence, % of triamterene [9]: -0.0874% [at 18.6 µM] | fluorescence, % of fluorescent control [10]: -1.07% [at 18.6 µM] | fluorescence, % of fluorescein [11]: -0.0429% [at 18.6 µM] | fluorescence, % of fluorescent control [12]: 0.0506% [at 18.6 µM] | activity change [13]: -0.0149% [at 18.6 µM] | fluorescence, % of fluorescent control [14]: -0.29% [at 18.6 µM] | fluorescence, % of Rose Bengal [15]: -0.356% [at 18.6 µM] | fluorescence, % of fluorescent control [16]: -0.0014% [at 18.6 µM] | fluorescence, % of fluorescein control [17]: 0.0162% [at 18.6 µM] | fluorescence, % of fluorescent control [18]: 0.0546% [at 18.6 µM] | outcome [20]: inactive

CCCCCCCCCCCCCC(=O)OCC
Potency [1]: inactive | Potency [2]: inactive | outcome [3]: inactive | outcome [4]: inactive | outcome [5]: inactive | Potency [6]: inactive | outcome [7]: inactive | outcome [8]: inactive | outcome [9]: inactive | outcome [10]: inactive | outcome [11]: inactive | outcome [12]: inactive | outcome [13]: inactive | outcome [14]: inactive | outcome [15]: inactive | outcome [16]: inactive | outcome [17]: inactive | outcome [18]: inactive | Potency [19]: inactive

COC(=O)c1c(C)cc(O)c(C)c1O
Potency [1]: inactive | Potency [2]: inactive | outcome [3]: inactive | outcome [4]: inactive | outcome [5]: inactive | Potency [6]: 12.2 µM (active) | outcome [7]: inactive | outcome [8]: inactive | outcome [9]: inactive | outcome [10]: inactive | outcome [11]: inactive | outcome [12]: inactive | outcome [13]: inactive | outcome [14]: inactive | outcome [15]: inactive | outcome [17]: inactive | outcome [18]: inactive

CCCC(=O)C(CC)Sc1ccoc1C (configuration not stated)
Potency [1]: inactive | Potency [2]: inactive | outcome [3]: inactive | outcome [4]: inactive | outcome [5]: inactive | Potency [6]: inactive | outcome [7]: inactive | outcome [8]: inactive | outcome [9]: inactive | outcome [10]: inactive | outcome [11]: inactive | outcome [12]: inactive | outcome [13]: inactive | outcome [14]: inactive | outcome [15]: inactive | outcome [16]: inactive | outcome [18]: inactive
